Results published in the supplement of paper PMC11732987, “Enantioselective OTUD7B fragment discovery through chemoproteomics screening and high-throughput optimisation” (Communications Chemistry, 2025).

How the values were obtained:
Test in all cases: log2 ratio of Biotin-Ahx-Ub-VS probe labelling (fragment/DMSO); higher = less target engagement (more negative = stronger competition), active = hit call of the paper (q ≤ 0.05, log2 ratio ≤ -1)
Settings in all cases: compound concentration: 200 uM; treatment time: 3 h
USP9X = USP9X (UniProt Q93008)
How it was run: (§1)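 HEK293T lysate (495 µg per sample, in Tris/CHAPS/IGEPAL buffer with protease inhibitors) was treated in triplicate with fragment at 200 µM or with DMSO for 3 h. It was then treated with Biotin-Ahx-Ub-VS (0.5 µM final) for 1 h. Labelled DUBs were NeutrAvidin-enriched, digested with LysC and trypsin, and run by diaPASEF LC-MS/MS. Spectronaut label-free quantities were global-median-normalised. Values are average log2 ratios fragment/DMSO by unpaired t-test, using proteins with ≥2 unique peptides.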

UniProt O00487 = target: UniProt O00487
How it was run: as §1

UniProt O00507 = target: UniProt O00507
How it was run: as §1

UniProt P51784 = target: UniProt P51784
How it was run: as §1

UniProt Q5T2D3 = target: T1, UniProt Q5T2D3
T1 sequence (whole entry): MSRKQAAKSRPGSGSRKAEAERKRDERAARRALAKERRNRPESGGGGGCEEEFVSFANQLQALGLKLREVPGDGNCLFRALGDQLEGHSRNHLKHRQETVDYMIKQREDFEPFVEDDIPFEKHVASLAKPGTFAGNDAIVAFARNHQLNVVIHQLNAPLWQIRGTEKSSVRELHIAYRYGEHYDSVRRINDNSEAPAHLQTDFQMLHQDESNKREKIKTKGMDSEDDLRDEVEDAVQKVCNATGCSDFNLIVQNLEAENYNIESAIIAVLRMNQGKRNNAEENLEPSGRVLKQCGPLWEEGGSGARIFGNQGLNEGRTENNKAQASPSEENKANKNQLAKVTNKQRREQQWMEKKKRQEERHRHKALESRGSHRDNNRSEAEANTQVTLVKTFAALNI
How it was run: as §1

UniProt Q8TE49 = target: T2, UniProt Q8TE49
T2 sequence (whole entry): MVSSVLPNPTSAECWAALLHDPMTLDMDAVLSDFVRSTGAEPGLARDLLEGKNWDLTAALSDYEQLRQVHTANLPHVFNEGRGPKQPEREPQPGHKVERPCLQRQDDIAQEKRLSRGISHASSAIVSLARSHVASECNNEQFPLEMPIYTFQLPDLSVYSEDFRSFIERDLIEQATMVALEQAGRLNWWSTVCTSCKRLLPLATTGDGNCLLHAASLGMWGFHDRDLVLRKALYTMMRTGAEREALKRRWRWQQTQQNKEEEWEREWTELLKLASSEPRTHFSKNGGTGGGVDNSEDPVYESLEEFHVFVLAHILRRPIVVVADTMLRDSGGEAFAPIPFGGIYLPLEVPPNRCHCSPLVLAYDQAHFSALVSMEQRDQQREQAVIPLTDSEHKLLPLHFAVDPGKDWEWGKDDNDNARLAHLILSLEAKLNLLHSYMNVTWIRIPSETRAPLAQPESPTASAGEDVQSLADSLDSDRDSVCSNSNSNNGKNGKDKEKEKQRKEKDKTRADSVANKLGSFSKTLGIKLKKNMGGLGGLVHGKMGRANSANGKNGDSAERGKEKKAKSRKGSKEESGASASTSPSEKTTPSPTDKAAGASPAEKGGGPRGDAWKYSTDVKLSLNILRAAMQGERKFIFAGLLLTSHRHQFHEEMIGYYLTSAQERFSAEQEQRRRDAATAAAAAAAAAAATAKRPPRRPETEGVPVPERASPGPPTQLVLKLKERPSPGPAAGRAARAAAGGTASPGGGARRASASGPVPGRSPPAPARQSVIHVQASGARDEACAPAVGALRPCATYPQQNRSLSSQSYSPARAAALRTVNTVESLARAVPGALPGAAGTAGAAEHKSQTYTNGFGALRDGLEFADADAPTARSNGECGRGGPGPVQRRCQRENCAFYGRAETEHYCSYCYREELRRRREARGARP
How it was run: as §1

UniProt Q9P2H5 = target: T3, UniProt Q9P2H5
T3 sequence (whole entry): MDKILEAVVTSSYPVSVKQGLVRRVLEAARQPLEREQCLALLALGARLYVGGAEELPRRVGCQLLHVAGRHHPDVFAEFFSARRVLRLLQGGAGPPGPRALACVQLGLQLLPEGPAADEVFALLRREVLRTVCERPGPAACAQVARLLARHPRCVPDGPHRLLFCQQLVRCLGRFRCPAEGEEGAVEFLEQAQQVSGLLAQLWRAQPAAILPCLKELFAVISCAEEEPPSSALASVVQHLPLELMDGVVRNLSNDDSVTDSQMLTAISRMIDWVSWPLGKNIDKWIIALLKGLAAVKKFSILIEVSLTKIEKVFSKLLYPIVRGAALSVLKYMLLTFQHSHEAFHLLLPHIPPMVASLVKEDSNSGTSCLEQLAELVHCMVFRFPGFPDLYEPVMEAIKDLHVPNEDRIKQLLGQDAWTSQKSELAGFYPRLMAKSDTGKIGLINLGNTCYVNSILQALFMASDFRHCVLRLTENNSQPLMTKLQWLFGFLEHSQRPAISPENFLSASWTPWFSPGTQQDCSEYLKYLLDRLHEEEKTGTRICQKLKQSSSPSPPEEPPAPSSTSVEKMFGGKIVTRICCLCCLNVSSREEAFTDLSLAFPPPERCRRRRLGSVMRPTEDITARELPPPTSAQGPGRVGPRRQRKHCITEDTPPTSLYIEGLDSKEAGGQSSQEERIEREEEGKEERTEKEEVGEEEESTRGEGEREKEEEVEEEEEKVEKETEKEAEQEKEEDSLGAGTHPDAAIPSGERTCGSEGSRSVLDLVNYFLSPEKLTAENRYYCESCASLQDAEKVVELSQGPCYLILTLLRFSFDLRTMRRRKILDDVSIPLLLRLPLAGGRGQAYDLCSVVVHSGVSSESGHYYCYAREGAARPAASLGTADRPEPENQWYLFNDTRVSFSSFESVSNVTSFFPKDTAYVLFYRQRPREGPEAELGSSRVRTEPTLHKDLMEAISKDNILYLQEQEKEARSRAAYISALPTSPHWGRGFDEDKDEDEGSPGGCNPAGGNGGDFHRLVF
How it was run: as §1

UniProt Q9UGI0 = target: T4, UniProt Q9UGI0
T4 sequence (whole entry): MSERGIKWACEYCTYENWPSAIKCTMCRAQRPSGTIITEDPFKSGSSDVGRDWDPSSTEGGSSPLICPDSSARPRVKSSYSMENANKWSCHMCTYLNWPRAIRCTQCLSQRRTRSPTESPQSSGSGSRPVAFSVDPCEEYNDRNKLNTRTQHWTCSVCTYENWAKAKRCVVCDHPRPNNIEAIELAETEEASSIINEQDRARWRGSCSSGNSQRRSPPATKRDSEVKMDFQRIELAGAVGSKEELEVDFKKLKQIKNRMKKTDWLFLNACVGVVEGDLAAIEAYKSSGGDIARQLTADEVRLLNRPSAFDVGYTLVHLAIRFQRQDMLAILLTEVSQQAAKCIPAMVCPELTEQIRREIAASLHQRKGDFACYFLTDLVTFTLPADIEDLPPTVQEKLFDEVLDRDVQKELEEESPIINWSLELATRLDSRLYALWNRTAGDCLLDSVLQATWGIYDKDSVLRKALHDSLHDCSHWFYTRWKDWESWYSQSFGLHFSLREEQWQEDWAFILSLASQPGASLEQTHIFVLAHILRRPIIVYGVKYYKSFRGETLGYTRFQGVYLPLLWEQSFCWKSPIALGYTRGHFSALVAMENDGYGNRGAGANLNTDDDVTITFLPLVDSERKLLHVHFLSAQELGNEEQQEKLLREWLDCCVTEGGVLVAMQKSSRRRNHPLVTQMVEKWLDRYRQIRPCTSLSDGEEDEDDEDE
How it was run: as §1

YOD1 = target: T5, YOD1 (UniProt Q5VVQ6)
T5 sequence (whole entry): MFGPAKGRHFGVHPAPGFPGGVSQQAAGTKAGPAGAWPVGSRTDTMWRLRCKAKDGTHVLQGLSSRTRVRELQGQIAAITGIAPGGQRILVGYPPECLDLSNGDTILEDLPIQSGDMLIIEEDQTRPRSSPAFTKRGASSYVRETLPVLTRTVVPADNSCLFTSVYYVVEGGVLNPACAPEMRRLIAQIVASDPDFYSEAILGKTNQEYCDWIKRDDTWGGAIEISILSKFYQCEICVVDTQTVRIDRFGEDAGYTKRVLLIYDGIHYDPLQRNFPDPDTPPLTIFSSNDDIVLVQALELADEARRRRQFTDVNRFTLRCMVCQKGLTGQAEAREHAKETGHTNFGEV
How it was run: as §1

Measured: log2 ratio of Biotin-Ahx-Ub-VS probe labelling

UniProt P51784, sequence (P51784 whole entry): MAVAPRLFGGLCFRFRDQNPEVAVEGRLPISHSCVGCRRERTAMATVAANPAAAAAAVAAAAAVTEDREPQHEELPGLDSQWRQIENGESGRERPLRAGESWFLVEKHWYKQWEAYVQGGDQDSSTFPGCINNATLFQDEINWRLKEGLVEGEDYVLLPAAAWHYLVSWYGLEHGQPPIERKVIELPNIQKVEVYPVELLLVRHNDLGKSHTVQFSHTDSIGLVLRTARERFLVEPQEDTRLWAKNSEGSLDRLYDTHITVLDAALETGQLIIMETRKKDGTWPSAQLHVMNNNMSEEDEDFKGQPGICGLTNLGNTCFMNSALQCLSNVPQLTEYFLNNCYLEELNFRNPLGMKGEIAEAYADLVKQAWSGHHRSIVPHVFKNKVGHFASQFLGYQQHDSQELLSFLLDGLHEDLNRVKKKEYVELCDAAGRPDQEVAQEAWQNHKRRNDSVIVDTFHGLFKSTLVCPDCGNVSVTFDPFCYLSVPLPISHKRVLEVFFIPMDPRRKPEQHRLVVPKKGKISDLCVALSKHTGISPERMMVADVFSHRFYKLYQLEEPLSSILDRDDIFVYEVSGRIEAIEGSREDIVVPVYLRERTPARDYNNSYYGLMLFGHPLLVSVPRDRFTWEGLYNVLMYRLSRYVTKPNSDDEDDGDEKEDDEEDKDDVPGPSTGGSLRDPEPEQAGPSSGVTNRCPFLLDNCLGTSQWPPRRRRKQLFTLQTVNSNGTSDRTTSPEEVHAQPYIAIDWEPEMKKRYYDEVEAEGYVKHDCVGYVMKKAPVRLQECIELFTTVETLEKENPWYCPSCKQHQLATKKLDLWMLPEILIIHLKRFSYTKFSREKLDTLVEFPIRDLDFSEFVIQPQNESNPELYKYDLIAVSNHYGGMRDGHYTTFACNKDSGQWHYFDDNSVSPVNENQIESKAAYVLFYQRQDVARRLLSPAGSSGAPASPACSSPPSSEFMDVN
UniProt O00487, sequence (O00487 whole entry): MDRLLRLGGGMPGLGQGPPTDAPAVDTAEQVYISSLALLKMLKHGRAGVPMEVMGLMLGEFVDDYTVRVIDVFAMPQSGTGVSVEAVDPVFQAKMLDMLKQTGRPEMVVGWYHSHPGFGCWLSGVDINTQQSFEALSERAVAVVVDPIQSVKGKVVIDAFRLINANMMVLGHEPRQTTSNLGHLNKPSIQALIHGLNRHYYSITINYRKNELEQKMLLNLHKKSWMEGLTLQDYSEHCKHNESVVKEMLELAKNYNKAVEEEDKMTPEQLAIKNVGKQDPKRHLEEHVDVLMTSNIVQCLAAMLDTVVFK
USP9X, sequence (Q93008 whole entry, the tested form may be a part): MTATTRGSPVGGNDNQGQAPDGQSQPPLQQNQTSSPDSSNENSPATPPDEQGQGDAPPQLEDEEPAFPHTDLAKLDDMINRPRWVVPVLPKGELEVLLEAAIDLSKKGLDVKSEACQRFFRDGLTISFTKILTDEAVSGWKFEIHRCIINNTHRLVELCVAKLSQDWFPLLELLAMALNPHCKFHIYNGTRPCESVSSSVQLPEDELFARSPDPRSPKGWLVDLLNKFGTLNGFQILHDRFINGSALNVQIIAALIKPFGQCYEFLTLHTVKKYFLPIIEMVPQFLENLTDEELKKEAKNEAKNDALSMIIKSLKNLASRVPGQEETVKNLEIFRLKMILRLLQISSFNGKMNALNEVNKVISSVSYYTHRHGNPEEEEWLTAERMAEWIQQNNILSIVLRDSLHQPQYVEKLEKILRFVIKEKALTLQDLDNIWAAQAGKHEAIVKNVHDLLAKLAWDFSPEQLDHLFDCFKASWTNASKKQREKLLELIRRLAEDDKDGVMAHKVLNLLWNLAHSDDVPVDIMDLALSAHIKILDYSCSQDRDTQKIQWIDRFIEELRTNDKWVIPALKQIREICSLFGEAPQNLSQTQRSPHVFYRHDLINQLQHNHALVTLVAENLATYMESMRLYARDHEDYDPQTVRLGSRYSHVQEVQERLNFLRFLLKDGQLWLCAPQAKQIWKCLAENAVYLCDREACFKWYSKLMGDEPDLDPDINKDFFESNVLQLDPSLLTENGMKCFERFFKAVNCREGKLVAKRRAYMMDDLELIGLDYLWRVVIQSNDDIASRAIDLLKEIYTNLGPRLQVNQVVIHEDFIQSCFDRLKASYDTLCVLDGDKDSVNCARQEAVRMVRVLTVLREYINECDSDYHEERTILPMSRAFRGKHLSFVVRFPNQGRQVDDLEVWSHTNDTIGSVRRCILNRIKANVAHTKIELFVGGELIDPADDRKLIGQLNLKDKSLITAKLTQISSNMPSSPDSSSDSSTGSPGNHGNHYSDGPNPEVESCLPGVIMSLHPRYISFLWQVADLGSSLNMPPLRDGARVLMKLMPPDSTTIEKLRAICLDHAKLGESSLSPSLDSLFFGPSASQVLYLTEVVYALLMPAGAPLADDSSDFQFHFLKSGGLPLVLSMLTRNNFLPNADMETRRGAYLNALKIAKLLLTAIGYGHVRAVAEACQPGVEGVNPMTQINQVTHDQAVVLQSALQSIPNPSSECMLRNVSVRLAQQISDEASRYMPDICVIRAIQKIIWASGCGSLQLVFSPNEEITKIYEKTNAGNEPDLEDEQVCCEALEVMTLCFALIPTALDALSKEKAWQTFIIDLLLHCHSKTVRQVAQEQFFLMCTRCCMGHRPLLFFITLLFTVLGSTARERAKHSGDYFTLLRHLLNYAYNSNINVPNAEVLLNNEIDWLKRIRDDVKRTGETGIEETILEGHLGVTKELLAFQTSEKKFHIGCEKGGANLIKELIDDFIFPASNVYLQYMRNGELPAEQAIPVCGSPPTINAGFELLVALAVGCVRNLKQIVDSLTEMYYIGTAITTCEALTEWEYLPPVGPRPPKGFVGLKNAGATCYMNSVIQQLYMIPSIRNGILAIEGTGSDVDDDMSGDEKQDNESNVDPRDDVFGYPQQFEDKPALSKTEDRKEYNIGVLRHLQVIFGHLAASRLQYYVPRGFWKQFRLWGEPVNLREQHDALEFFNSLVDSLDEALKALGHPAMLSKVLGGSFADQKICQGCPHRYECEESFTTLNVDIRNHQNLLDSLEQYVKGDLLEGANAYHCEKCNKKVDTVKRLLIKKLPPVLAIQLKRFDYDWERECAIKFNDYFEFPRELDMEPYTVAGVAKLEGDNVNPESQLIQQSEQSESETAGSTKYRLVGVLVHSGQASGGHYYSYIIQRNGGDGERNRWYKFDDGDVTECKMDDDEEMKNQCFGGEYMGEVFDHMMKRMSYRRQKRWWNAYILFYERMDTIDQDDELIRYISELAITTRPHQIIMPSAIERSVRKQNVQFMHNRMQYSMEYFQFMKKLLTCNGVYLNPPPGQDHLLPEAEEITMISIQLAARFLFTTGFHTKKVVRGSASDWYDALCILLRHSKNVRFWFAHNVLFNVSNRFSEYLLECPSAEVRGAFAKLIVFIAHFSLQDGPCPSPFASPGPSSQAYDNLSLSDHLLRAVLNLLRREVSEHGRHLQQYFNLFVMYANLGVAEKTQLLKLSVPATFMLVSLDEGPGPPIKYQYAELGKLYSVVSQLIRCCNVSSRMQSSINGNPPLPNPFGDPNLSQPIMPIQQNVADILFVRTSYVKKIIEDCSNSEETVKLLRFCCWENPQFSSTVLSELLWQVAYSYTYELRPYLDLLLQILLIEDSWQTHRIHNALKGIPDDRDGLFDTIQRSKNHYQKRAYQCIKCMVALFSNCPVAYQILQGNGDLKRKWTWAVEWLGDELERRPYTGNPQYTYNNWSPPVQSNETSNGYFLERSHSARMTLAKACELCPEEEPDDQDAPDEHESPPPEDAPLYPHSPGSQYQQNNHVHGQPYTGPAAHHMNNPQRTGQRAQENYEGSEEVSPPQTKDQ

O=C(CCl)Nc1ccc(F)cc1F
inactive: USP9X -0.218 | UniProt O00487 -0.099 | UniProt O00507 -0.387 | UniProt P51784 0.0319 | UniProt Q5T2D3 -0.334 | UniProt Q8TE49 -0.55 | UniProt Q9P2H5 -0.199 | UniProt Q9UGI0 -0.962 | YOD1 -0.107
